# Assay outcomes as filed in PubChem.
# ATXN2 expr inh: Primary qHTS for Inhibitors of ATXN expression; Potency, µM (top dose mostly 57 µM), for the others: at the highest dose activity change, negative = inhibition, most hits filed as inhibitors; HEK-293 ATXN2-luciferase reporter, luminescence, 24 h; actives 0.72% (n = 360,000); AID 1745845, 2022; note: % is set by controls: 0 for no effect and ±100 for the full control effect; nearly all actives have a fitted effect of over 55% in size
#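 qHTS (up to 57 uM final) was run with 24 h compound exposure of reporter cells at 37 °C. Each well was multiplexed: SteadyGlo luminescence measured ATXN2-luciferase expression after a fluorogenic Gly-Phe-AFC viability readout (25 uM final).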
# S2 tox: Viability Counterscreen for Primary qHTS for Inhibitors of ATXN expression; S2 cells (HEK-293 line with an ATXN2-luciferase reporter) viability, CellTiter-Fluor protease fluorescence, 24 h; Potency, µM (doses to about 56.7 µM), actives largely listed as cytotoxic; actives 0.49% (n = 400,000); note: nearly all actives have a fitted effect of over 40% in size
# HT1080 IDH1KD tx: qHTS for induction of synthetic lethality in tumor cells producing 2HG: qHTS for the HT-1080-IDH1KD cell line. HT-1080 IDH1 knockdown viability, ATP luminescence, 48 h. Potency, µM (titrated, usually from 46.1 µM), without a hit: at the highest dose activity, negative = toxicity, actives largely listed as cytotoxic. actives 2% (n = 360,000). AID 686971, 2013;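 note: 0% = DMSO wells and -100% = cell-free medium wells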
#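 Viability of IDH1-knockdown HT-1080 fibrosarcoma cells was assessed by CellTiter-Glo after 48 h at 37 °C with titrated compound; concentration-effect curves were classified by fit quality and response size.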
# TGFb SMAD3 inh: qHTS for Inhibitors of TGF-b; HepG2 CAGA-GFP TGF-b/SMAD3 reporter, GFP fluorescence, 18 h; TGF-beta stimulated, 500 pg/mL final; Potency, µM (doses to about 46.1 µM), for inactives: top-dose activity, negative = inhibition, hits mostly inhibitors; actives 1.2% (n = 410,000); AID 588855, 2011; note: % is set by controls: 0 for no effect and ±100 for the full control effect; nearly all actives have a fitted effect of over 65% in size
#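 Smad-responsive CAGA-GFP expression was quantified in HEPG2 cells exposed to compounds and 500 pg/mL final TGF-beta for 18 h at 37 degrees C; unstimulated wells defined full inhibition.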
# HT1080-NT tox: qHTS for induction of synthetic lethality in tumor cells producing 2HG: qHTS for the HT-1080-NT fibrosarcoma cell line; AID 686970, 2013; actives 1.6% (n = 360,000); Potency, µM (titrated, usually from 46.1 µM), inactives show top-dose activity, negative = less viability, hits mostly cytotoxic; HT-1080-NT fibrosarcoma viability, CellTiter-Glo ATP luminescence, 48 h;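 note: NT is the 2HG producing partner of a matched IDH1 knockdown line; 0% = DMSO-treated cells and -100% = media-only wells without cells; nearly all actives have a fitted effect of over 55% in size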
#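 Read-out is CellTiter-Glo luminescence after 10 minutes at room temperature, following 48 hours' compound treatment of HT-1080-NT cells (750 cells/well, RPMI, 5% FBS, 37 degrees C).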
# HepG2 tox: qHTS for Inhibitors of TGF-b: Cytotox Counterscreen. AID 588856, 2011. HepG2 CAGA-GFP viability, ATP luminescence, 18 h. actives 0.76% (n = 410,000). Potency, µM (doses to about 46.1 µM), for the others: top-dose activity change, negative = cytotoxicity, usual class: cytotoxic
#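 CellTiter-Glo luminescence gave cytotoxicity after 18 hours at 37 degrees C. The cells were HepG2 CAGA-GFP in 1% FBS DMEM, stimulated with 500 pg/mL TGF-beta after compound addition. %Activity was normalised to no-cell wells (complete cell-killing) and DMSO (no toxicity), and curves were fitted and classified.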
# An asterisk follows results filed as active; i = inactive; ? = inconclusive; / = no result shown; ! = repeats disagree; [ ] = another dose, or the depositor's remark. The list is not random: actives were taken first. Their share in the collection is about 3.9%. Calls come from the whole dose curve; as a rule, active = well fitted curve in the direction sought with a large enough effect; inconclusive = small, poorly fitted or top-dose-only effect, or another doubt; inactive = no such curve, though single readings can be large; an effect the other way counts as inactive or inconclusive. Potency is the fitted concentration of half-maximal effect.
SMILES,ATXN2 expr inh,S2 tox,HT1080 IDH1KD tx,TGFb SMAD3 inh,HT1080-NT tox,HepG2 tox
N#Cc1ncc(N=Cc2ccc(N(CCCl)CCCl)cc2)s1,?,i,10.3µM*,5.3%,?,-21.1%
COc1cc2nc(N3CCCN(C)CC3)nc(N(C)C3CCN(C)CC3)c2cc1OC,/,/,/,?,/,-56.9%
CC(C)(O)C=CC(=O)[C@](C)(O)[C@H]1[C@H](O)C[C@]2(C)[C@@H]3CC=C4[C@@H](C=C(O)C(=O)C4(C)C)[C@]3(C)C(=O)C[C@@]12C,1.53µM*,/,/,/,/,/
CCOP(=O)(CCP(=O)(OCC)OCC)OCC.C[CH2][Sn]([Cl])([Cl])[CH2]C,18.9µM*,?,4.61µM*,?,?,2.1%
CCOc1cc2c(cc1OCC)-n1cccc1C(c1ccc(C)cc1C)NC2 (configuration not stated),?,?,20.6µM*,?,?,-17.1%
N#CC(C#N)=NNc1ccc(-n2ccc(C(F)(F)F)n2)cc1,?,?,4.61µM*,3.16µM*,?,-44.8%
COC(=O)C1=C(c2ccc(OCc3ccccc3)cc2)C[C@@H]2CC[C@H]1N2C(=O)NCCN1CCOCC1,-26.2%,i,-10.0%,-17.9%,-15.8%,-1.6%
O=S(=O)(O)C(F)(F)C(F)(F)C(F)(F)C(F)(F)C(F)(F)C(F)(F)C(F)(F)C(F)(F)F,14.8%[116 µM],?,/,/,/,/
O=C(NCCOCCn1c(=O)oc2ccccc21)Nc1ccc(F)cc1F,-25.7%,i,/,?,/,-25.4%
O=C(NCc1ccc2c(c1)CCN2C(=O)c1ccccc1)Nc1cccc(C(F)(F)F)c1,/,/,/,2.82µM*,/,-10.3%
CC(=NCc1ccc2c(c1)OCO2)c1c(O)n(C)c(=O)n(C)c1=O,-13.9%,i,-25.6%,-4.0%,2.51µM*,-23.5%
CC(C)[C@H]1C(=O)O[C@H](C(C)C)C(=O)N(C)[C@@H](C(C)C)C(=O)O[C@H](C(C)C)C(=O)N(C)[C@@H](C(C)C)C(=O)O[C@H](C(C)C)C(=O)N1C,7.94µM*,10µM*,3.26µM*,5.62µM*,4.11µM*,-37.8%
COc1cc(C(=O)N/N=C/C23CC[C@@H](O)CC2(O)CC[C@@H]2[C@@H]3CCC3(C)C(C4=CC(=O)OC4)CCC23O)ccc1O (some centres not stated),?,i,23.1µM*,2.3%,-27.5%,-40.6%
C[C@]12CC[C@H]3[C@@H](CCC4=CC(=O)CC[C@@H]43)[C@@H]1CC[C@@H]2OC(=O)CCc1ccco1,-9.3%,i,/,/,/,/
COC(=O)C(O)(c1ccc(NC(=S)NC(=O)c2ccc(Cl)cc2Cl)c(C)c1)C(F)(F)F (configuration not stated),?,i,?,?,?,-61.0%
COC(=O)C1=C(c2ccc(OCc3ccccc3)cc2)C[C@@H]2CC[C@H]1N2C(=O)NC1CCN(Cc2ccccc2)CC1,12.6µM*,11.2µM*,?,?,?,-75.8%
COc1ccc(C(=O)N2CCC3(CC2)OCCO3)cc1,10.3%,i,13.6%,-3.5%,0.3%,-1.2%
O=S(=O)(c1ccc2c(c1)OCCO2)N1CCC(c2nc3ccc(Cl)cc3[nH]2)CC1,15.8µM*,?,14.1µM*,?,11.2µM*,-50.4%
CCc1ccc(NC(=O)c2ccc3oc(=O)n(Cc4ccccc4)c3c2)cc1,-15.0%,?,/,?,/,-21.2%
CCC(C)C1NC(=O)C(NC(=O)C(CC(C)C)N(C)C(=O)C2CCCN2C(=O)C(C)O)C(C)OC(=O)C(Cc2ccc(OC)cc2)N(C)C(=O)C2CCCN2C(=O)C(CC(C)C)NC(=O)[C@H](C)C(=O)[C@H](C(C)C)OC(=O)CC1O (some centres not stated),?,0.0134µM*,0.013µM*,-103.6%,0.231µM*,-2.1%
CCN(CC)C(=O)Cn1cc(S(=O)(=O)CC(=O)NCc2ccc(C)cc2)c2ccccc21,-1.4%,?,12.1%,8.2%,15.6%,-0.1%
CC(=O)/C=C/c1ccccc1,4.0%,i,6.5%,2.6%,13.0%,-7.7%
Cc1cc(N(C)C)ccc1N=Nc1ccc(N)cc1,47.8%,?,?,-0.1%,?,5.0%
COC(COC(N)=O)C1=C(N2CC2)C(=O)C(C)=C(N2CC2)C1=O (configuration not stated),3.55µM*,?,3.26µM*,?,6.51µM*,-89.2%
c1ccc(N2CCNCC2)cc1,-0.1%,i,/,/,/,/
SMILES,ATXN2 expr inh,S2 tox,HT1080 IDH1KD tx,TGFb SMAD3 inh,HT1080-NT tox,HepG2 tox
C[C@H](N)C(=O)c1ccccc1,8.9%[116 µM],i,/,/,/,/
N=c1c2c(-c3ccccc3)c(-c3ccccc3)n(Cc3ccccc3)c2ncn1C1CCC(O)CC1 (configuration not stated),24.3µM*,/,/,/,/,/
COC(=O)C1=C(c2cc3ccccc3o2)C[C@@H]2CC[C@H]1N2C(=O)N1CCCCC1,-30.1%,?,10.3µM*,?,?,-33.1%
COc1ccc(CCNC(=O)c2ccc3c(c2)N=C(C)c2cc(C)ccc2S3)cc1OC,?,?,/,?,/,-29.7%
CC(C)=CCN1CC[C@]2(C)c3cc(O)ccc3C[C@H]1[C@H]2C,/,i,/,/,/,/
CC(=O)NCC(N)C(=O)c1ccc(Cl)c(Cl)c1 (configuration not stated),/,/,-12.5%,/,?,/
COc1ccc(NC2=CC(=O)CC(c3ccccc3)C2)c(OC)c1 (configuration not stated),26.0%,i,2.51µM*,?,3.55µM*,-14.5%
COc1ccc(C(c2nnnn2Cc2ccccc2)N2CCC3(CC2)C(=O)NCN3c2ccccc2)cc1 (configuration not stated),-6.2%,?,?,11.2µM*,?,-1.0%
OC(c1ccccc1)(c1ccc(Cl)cc1)C1CN2CCC1CC2 (configuration not stated),-13.2%,i,16.4µM*,0.0%,?,-66.1%
Nc1c(C(=O)NCc2ccco2)c2nc3ccccc3nc2n1Cc1ccc(F)cc1,?,i,?,?,16.4µM*,6.5%
Oc1ccc(Cl)cc1Cc1ccccc1,?,?,-7.5%,?,-4.0%,-28.6%
CC[C@@]1(O)C(=O)OCc2c1cc1n(c2=O)Cc2cc3c(NC(=O)CN)cccc3nc2-1,0.336µM*,/,1.84µM*,?,2.31µM*,-54.9%
CC(=O)OC(C)(C)/C=C/C(=O)[C@](C)(O)[C@H]1[C@H](O)C[C@@]2(C)[C@@H]3CC=C4[C@H](C[C@H](O)C(=O)C4(C)C)[C@]3(C)C(=O)C[C@]12C,14.1µM*,/,0.0326µM*,2.82µM*,0.082µM*,-82.5%
N#CC1=C(N)Oc2c(c(=O)sc3ccccc23)C1c1cccnc1 (configuration not stated),-17.8%,?,4.61µM*,-16.8%,3.26µM*,-31.9%
